# Laboratory results published in the supplement of paper PMC8540655.
# Unmarked numbers belong to inactive results.
# System: Aedes aegypti larvae
# Assay: larval motility relative to same well at 0 h (fraction); higher = more motile (less active compound), active = 0.4 or less
# Conditions: 10 µM
# Method in brief: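 Relative motility is the score of a well divided by its own score at the first recording. Movies were made with INVAPP at 0, 2 and 24 h, each having 200 frames at 100 ms intervals. Larvae of Aedes aegypti, from 18–24 h hatches in pond salt solution with yeast at 25 °C, sat at about 10 per well (100 µL) in 96-well plates with compounds at 10 µM and 1% v/v DMSO. Solvent and larvicide control wells were included on every plate, and values are medians of three independent larval batches.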
SMILES,larval motility (2 h),larval motility (24 h)
CC(C)Nc1nc2cc(Cl)c(Cl)cc2n1[C@H]1O[C@@H](CO)[C@H](O)[C@@H]1O,1.1,0.602
Cc1ccccc1NC(=O)Nc1cccc([N+](=O)[O-])c1,1.19,1.34
Fc1ccc2c(/C=C/c3nnn[nH]3)c[nH]c2c1,1.85,1.39
O=C(O)CCNC(=O)c1ccccc1,0.977,1.03
Cn1cc(NC(=O)c2cc(NC(=O)c3ccc(/C=C/c4cnc5ccccc5c4)cc3)cn2C)cc1C(=O)NCCN1CCOCC1,1.3,0.773
CC(C)C(=O)N[C@H]1[C@H]([C@H](O)[C@H](O)CO)OC(C(=O)O)=C[C@@H]1N=[N+]=[N-],1.64,1.56
Nc1ccc(-c2nc3cc(C(F)(F)F)ccc3n2C23CC4CC(CC(C4)C2)C3)cc1,1.1,1.22
O=C(NC1CCCc2c1[nH]c1ccc(Cl)cc21)c1ccccn1 (configuration not stated),1.38,1.01
COCCn1cnc2c(=O)[nH]c(Nc3ccccc3)nc21,0.921,0.552
Cc1c[nH]c(=O)nc1NCc1ccccc1,1.16,0.91
Nc1nc2c(ncn2/C=C2/CC2(CO)CO)c(=O)[nH]1,0.842,0.573
O=C(Nc1ccc(-c2ccccc2)cc1)C1=C(O)C(Cc2ccccc2)OC1=O (configuration not stated),0.886,0.946
O=[N+]([O-])c1cn(Cc2nc(O)nc(O)c2Br)cn1,0.834,0.417
Fc1cccc(Cl)c1C1CC(c2ccc(Cl)cc2)Nc2nnnn21 (configuration not stated),1.01,1.08
C[C@@H]1O[C@@H]1P(=O)(O)O,0.617,0.856
CONC(=N)c1ccc(-c2ccc(-c3ccc(C(=N)NOC)cc3)o2)cc1,0.699,2.2
O=C(Nc1ccccc1C(=O)O)c1cccc(Oc2ccccc2)c1,0.522,1.44
CC(C)(C)NC(=O)N[C@H](C(=O)N1C[C@H]2[C@@H]([C@H]1C(=O)NC(CC1CCC1)C(=O)C(N)=O)C2(C)C)C(C)(C)C (some centres not stated),0.758,0.813
O=C(NNC(=S)Nc1ccc(Cl)cc1)c1ccncc1,0.695,0.45
CC1=C(/C=C/C(C)=C/C=C/C(C)=C/C(=O)Nc2ccc(O)cc2)C(C)(C)CCC1,0.95,0.595
CC(C)Nc1ncnc2c1cnn2-c1ccc(Cl)cc1,0.689,0.773
CC(=O)Nc1cc(NS(=O)(=O)c2ccc(Cl)cc2)cc2c(Cl)n[nH]c12,0.744,0.752

SMILES,larval motility (2 h),larval motility (24 h)
Nc1nc(C(F)(F)F)cc2c1[nH]c(=O)n2Cc1ccccc1,0.857,0.614
OB1OCc2cc(Cl)ccc21,0.664,1.04
COc1ccc(NS(=O)(=O)c2ccc(Cl)s2)cn1,0.931,1.43
COc1cc(C2C3=C(CC(C)(C)CC3=O)Nc3ccccc3N2C(C)=O)ccc1OCc1ccccc1 (configuration not stated),0.542,0.617
Nc1cnn(C2OC(CO)C(O)C2O)c(=O)n1 (configuration not stated),1.16,1.33
OCCC#Cc1nc(-c2ccc(F)cc2)c(-c2ccncc2)n1CCCc1ccccc1,0.457,0.301 (active)
Cc1cc(-c2ccccc2)c(C(=O)C(=O)Nc2ccc(N3CCN(c4ncc(F)cn4)CC3)cc2)n1C,0.636,0.529
CCCCSc1nc(N)c2[nH]c(=O)c(=O)n(Cc3ccccc3)c2n1,0.896,1.51
Cc1ccc(NC(=O)c2ccc(CN3CCN(C)CC3)cc2)cc1Nc1nccc(-c2cccnc2)n1,0.64,0.702
C[C@@H](NC(=O)c1cccc(-c2c[nH]c(-c3cc4ccccc4cn3)n2)c1)c1ccc(F)cc1,0.628,0.997
O=[N+]([O-])c1cn2c(n1)OC[C@@H](OCc1ccc(OC(F)(F)F)cc1)C2,1.12,1.3
CCO/N=C/c1ccc(OCCCCN2CCN(c3ccncc3)C2=O)cc1,1.36,1.3
CCCCCCCCC(CP(=O)(O)C(C)N)C(=O)O (configuration not stated),0.654,1.09
CC(C)(C)c1cc(C(=O)/C(C#N)=N/Nc2cccc(Cl)c2)no1,1.14,1.21
CC(C)(C)c1ccc(Oc2ccc(N)cc2)cc1,0.91,1.33
C[C@H](NC(CC(=O)c1ccccc1C(F)(F)F)C(=O)O)c1ccccc1 (some centres not stated),0.873,0.674
O=C(NCc1ccc2c3c(cccc13)C(=O)N2)c1cccs1,0.944,0.861
CC(=O)Oc1ccccc1C(=O)Nc1ncc([N+](=O)[O-])s1,1.58,0.824
CC1(C)Cc2c(C#N)c(SCCc3ccccc3)nc(N3CCOCC3)c2CO1,0.485,1.28
C[C@H]1COc2c(N3CCN(C)CC3)c(F)cc3c(=O)c(C(=O)O)cn1c23,0.447,0.712
OCCCCn1cnc2c(O)nc(NCc3ccc(Cl)c(Cl)c3)nc21,0.982,0.79
Nc1nc(O)c(Br)c(-c2ccccc2)n1,0.633,0.648

SMILES,larval motility (2 h),larval motility (24 h)
O=C(O)C(Cc1c[nH]c2ccccc12)N1C(=O)c2ccccc2C1=O (configuration not stated),1.75,1.18
Cc1cc(CCOc2c(C)cc(-c3nnn(C)n3)cc2C)on1,0.857,0.768
Cc1cccc(CC(=O)N[C@H]2CCOC2=O)c1,1.05,1.31
CC(C)(C)NC(=O)[C@@H]1CN(Cc2cnc3occc3c2)CCN1C[C@@H](O)C[C@@H](Cc1ccccc1)C(=O)N[C@H]1c2ccccc2C[C@H]1O,0.857,0.932
CCCc1ccc(-c2cc3cn([C@H]4C[C@H](O)[C@@H](CO)O4)c(=O)nc3o2)cc1,0.729,0.902
CC[C@H](NC(=O)[C@H](C)NC)C(=O)N1C[C@@H](O)C[C@H]1Cc1c(-c2[nH]c3cc(F)ccc3c2C[C@@H]2C[C@H](O)CN2C(=O)[C@H](CC)NC(=O)[C@H](C)NC)[nH]c2cc(F)ccc12,0.407,0.89
NC[C@H]1OB(O)c2c(OCCCO)cccc21,1.28,1.61
COc1ccc(SCC(=O)N2c3ccccc3Sc3ccccc32)cc1,0.631,1.01
O=C(c1ccccc1)N1CCN(c2ccccc2NC(=O)C(Cl)(Cl)Cl)CC1,1.33,0.669
NCC(=O)Nc1ccc(-n2nc(C(F)(F)F)cc2-c2ccc3c(ccc4ccccc43)c2)cc1,0.799,1.81
Cc1ncc([N+](=O)[O-])n1CC(C)O (configuration not stated),1.43,1.55
Cc1cccc(C)c1C(=O)Nc1nc(-c2ccccn2)cc2ccccc12,0.564,1.01
CCOC(=O)N[C@@H]1CC[C@@H]2[C@@H](C1)C[C@H]1C(=O)O[C@H](C)[C@H]1[C@H]2/C=C/c1ccc(-c2cccc(F)c2)cn1,1.18,0.624
c1cc(CN2CCCNCCNCCCNCC2)ccc1CN1CCCNCCNCCCNCC1,0.964,0.915
C[C@@H](O)[C@H](N)C(=O)NS(=O)(=O)c1cccc(-c2ccc3[nH]ncc3c2)c1,0.665,0.913
O=C(c1ccc(F)cc1)N1CCN2C(=O)c3ccccc3C12c1ccccc1 (configuration not stated),1.12,0.984
COc1ccc(OCc2ccc(COc3c(Cl)cccc3Cl)cc2)c(Cl)c1,1.19,1.03
Oc1c(C(Nc2nc3ccccc3s2)c2ccc(OC(F)F)cc2)ccc2cccnc12 (configuration not stated),0.53,1.26
COc1cc2c(O)c3c(c(-c4ccc5c(c4)OCO5)c2cc1OC)C(=O)OC3,0.887,0.868
O=C(O)C[C@H]1CC[C@H](c2ccc(-c3ccc(Nc4ccc(C(F)(F)F)nc4)cn3)cc2)CC1,0.644,0.489
Nc1nc(-c2ccccc2)nc2c1ncn2[C@@H]1O[C@H](COS(=O)(=O)NC(=O)c2ccccc2O)[C@@H](O)[C@H]1O,0.842,1.04
C[C@H](NC(=O)C(=O)Nc1ccccc1C(C)(C)C)C(=O)N[C@@H](CC(=O)O)C(=O)COc1c(F)c(F)cc(F)c1F,0.777,1.23
